Reference: PMC4336329 (PLoS ONE, 2015)
About 14,000 (4.5%) of roughly 310,000 compounds showed an effect of 50% or more. The effect is printed as a negative number. Many of the other results were omitted from the sample, so strong results are more common in it than they were.

molecular target: human ether-à-go-go-related gene (hERG) potassium channel (human, UniProt Q12809); experiment: primary screen, population patch clamp on CHO cells stably expressing hERG; higher = less effect of the substance
Sequence (Q12809 whole entry, looked up): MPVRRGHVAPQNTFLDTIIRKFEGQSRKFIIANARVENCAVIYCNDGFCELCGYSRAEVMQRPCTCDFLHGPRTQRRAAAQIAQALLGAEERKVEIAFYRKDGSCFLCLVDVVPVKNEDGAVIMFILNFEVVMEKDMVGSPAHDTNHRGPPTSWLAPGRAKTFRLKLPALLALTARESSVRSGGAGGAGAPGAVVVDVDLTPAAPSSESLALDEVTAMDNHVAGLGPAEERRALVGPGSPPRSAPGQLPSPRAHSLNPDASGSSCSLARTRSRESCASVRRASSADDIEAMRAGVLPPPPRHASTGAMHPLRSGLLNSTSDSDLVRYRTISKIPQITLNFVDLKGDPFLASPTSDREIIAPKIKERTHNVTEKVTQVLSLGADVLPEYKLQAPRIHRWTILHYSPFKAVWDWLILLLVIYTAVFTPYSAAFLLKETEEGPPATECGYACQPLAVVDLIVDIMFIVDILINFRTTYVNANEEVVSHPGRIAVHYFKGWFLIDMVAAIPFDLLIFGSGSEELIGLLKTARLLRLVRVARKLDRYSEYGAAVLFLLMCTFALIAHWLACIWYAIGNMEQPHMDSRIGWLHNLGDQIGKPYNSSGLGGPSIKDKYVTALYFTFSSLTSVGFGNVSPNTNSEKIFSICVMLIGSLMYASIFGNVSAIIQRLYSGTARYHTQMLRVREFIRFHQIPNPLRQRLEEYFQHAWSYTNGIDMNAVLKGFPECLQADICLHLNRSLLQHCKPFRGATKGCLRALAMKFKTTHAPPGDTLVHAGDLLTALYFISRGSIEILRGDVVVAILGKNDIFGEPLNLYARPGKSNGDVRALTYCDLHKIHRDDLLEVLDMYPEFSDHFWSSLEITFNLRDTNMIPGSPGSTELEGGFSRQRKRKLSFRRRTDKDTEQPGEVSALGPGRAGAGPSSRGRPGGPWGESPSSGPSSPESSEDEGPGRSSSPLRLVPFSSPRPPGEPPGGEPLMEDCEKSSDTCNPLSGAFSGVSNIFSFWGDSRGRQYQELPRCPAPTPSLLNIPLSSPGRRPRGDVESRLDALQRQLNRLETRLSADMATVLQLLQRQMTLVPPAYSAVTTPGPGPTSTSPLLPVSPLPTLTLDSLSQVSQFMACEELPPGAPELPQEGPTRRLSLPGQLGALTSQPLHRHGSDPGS
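Further: peak tail current of the secondary pulse compared with the same well before compound.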

| Compound | hERG current change (%, negative = inhibition) at 10uM [%] |
| --- | --- |
| Cc1ccc(CSCCNC(=O)c2cccc([N+](=O)[O-])c2)cc1 | -64.1 |
| CCN(C(=O)CSc1nc(-c2cccs2)nc2ccccc12)C1CCS(=O)(=O)C1 (centres unmarked) | -95.6 |
| CCc1nnc(NC(=O)C2CC(=O)N(c3ccc4c(c3)OCCO4)C2)s1 (centres unmarked) | 4.32 |
| C=CCn1c(SCc2ccc(C(=O)O)cc2)nc2sc(C)c(C)c2c1=O | -4.36 |
| N=c1c(C(=O)NCCN2CCOCC2)cc2c(=O)n3ccccc3nc2n1CCc1ccccc1 | -72.5 |
| Cc1cc(C)c2nc(C(F)(F)F)nc(N3CCN(C(=O)c4ccco4)CC3)c2c1 | 6.1 |
| O=C1C2C3C=CC(C3)C2C(=O)N1/N=C/c1cn(Cc2ccc(F)cc2)c2ccccc12 (centres unmarked) | 5.84 |
| CC(C)Oc1ccc(C(=O)NCC(=O)OCC(=O)N(C)Cc2cccs2)cc1 | -15.9 |
| N/C(=N\OC(=O)C(c1ccccc1)c1ccccc1)c1ccccn1 | 8.35 |
| COc1ccc(C2C(C(=O)O)CCC(=O)N2c2ccc(C)cc2)cc1OC (centres unmarked) | -10.6 |
| CCN(C(=O)COC(=O)/C=C/c1ccco1)c1c(N)n(Cc2ccccc2)c(=O)[nH]c1=O | -1.01 |
| O=C(COC(=O)c1ccc(O)cc1)NCC1COc2ccccc2O1 (centres unmarked) | -3.35 |
| OCC1OC(n2cnc3ccccc32)CC1O (centres unmarked) | 10.8 |
| CCOC(=O)CN1C(=O)N[C@@H](c2cccs2)C(C(=O)OC)=C1C | -11 |
| CN(Cc1ccccc1)C(=O)c1ccccc1NC(=O)c1ccco1 | 20 |
| COc1ccccc1C(=O)NCCC(=O)N(Cc1ccco1)Cc1cccs1 | -21.3 |
| COc1ccc(C)cc1NC(=O)C1CCCN1S(=O)(=O)c1ccc2c(c1)CCC(=O)N2 (centres unmarked) | -50.8 |
| COc1ccc(C2c3c(ncn(CCCO)c3=N)Oc3ccc4ccccc4c32)cc1OC (centres unmarked) | -28.8 |
| Cc1ccc(NC(=O)CSCC(=O)N2CCN(Cc3ccc4c(c3)OCO4)CC2)cc1 | -25.9 |
| CCOC(=O)c1c(C)nn(-c2ccc(NC(=O)c3cccs3)cc2)c1C | 16.8 |
| O=C(c1ccc2c(c1)OCO2)C1CCCN(Cc2ccc3nsnc3c2)C1 (centres unmarked) | -71.4 |
| CCOC(=O)CSc1nnc(Cc2ccccc2)n1-c1ccc(C)cc1 | -37.4 |
| CCN(c1cccc(C)c1)S(=O)(=O)c1c(C)[nH]c(C)c1C(=O)N1CCCCC1 | 5.45 |
| CCN(CC)c1ccc(CNc2nnnn2C)cc1 | 19.3 |
| COc1ccccc1CNC(=O)C1CC2Cn3c(nc4cc(Cl)c(Cl)cc43)C2N1C (centres unmarked) | -65.4 |

| Compound | hERG current change (%, negative = inhibition) at 10uM [%] |
| --- | --- |
| CCOC(=O)N1CCN(Cc2cn3ccccc3n2)CC1.O=C(O)C(=O)O | 21.9 |
| Cc1ccc(-n2c3nc(=O)[nH]c(=O)c-3cc3cc([N+](=O)[O-])ccc32)cc1 | -57.6 |
| CCOC(=O)c1oc2ccc(CNC(C)(C)C)c(Cl)c2c1C.O=C(O)C(=O)O | -5.61 |
| Cc1ccc(-c2csc(NC(=O)c3c(C)noc3C)n2)cc1 | -31.7 |
| COc1ccc(CSc2nc3ccccc3c(=O)[nH]2)cc1F | 36.6 |
| O=C(C1=C[C@@H](c2ccccc2)C[C@@H](OCCCCO)O1)N1CCN(Cc2ccc3c(c2)OCO3)CC1 | -55.2 |
| O=C(CCCc1ccccc1)NCCS(=O)(=O)N1CCN(c2ccccc2F)CC1 | -18.5 |
| COC(=O)c1[nH]c2ccc(Cl)cc2c1NC(=O)CCN1CCN(C2CCCCC2)CC1 | -80 |
| COc1ccc(C(=S)N2CCOCC2)cc1OC(=O)c1ccc([N+](=O)[O-])cc1 | -63 |
| O=C(/C=C/c1ccc(Cl)c(Cl)c1)NCCCn1ccnc1 | -41.7 |
| COc1cccc(CN(C(=O)c2cccc(OC)c2)C2CCS(=O)(=O)C2)c1 (centres unmarked) | -7.02 |
| COc1cc(NC(N)=S)c(OC)cc1Cl | 6.66 |
| OC(COc1ccccc1)CN1CCCCCC1 (centres unmarked) | -4.43 |
| Cn1c(N)c(C(=O)COC(=O)CCCc2nc3ccccc3s2)c(=O)n(C)c1=O | 9.03 |
| Cc1ccc(S(=O)(=O)N2CCOCC2)cc1NC(=O)CSc1nnc(C2CC2)n1C1CC1 | -7.36 |
| CC(NC(=O)C[n+]1cccc(Br)c1)c1ccccc1.[Cl-] (centres unmarked) | 17.6 |
| O=C1CCC(C(=O)N2CCN(c3ccccc3)CC2)CN1CC1CCCCC1 (centres unmarked) | -27.5 |
| Cc1cc(C)c(NC(=O)COC(=O)c2ccc([N+](=O)[O-])s2)c(C)c1 | 0.0437 |
| Cc1ccccc1CN1CCN(C(=O)c2cc(-c3ccncc3)nc3ccccc23)CC1 | -76.7 |
| COc1ccc(N2CCN(C(=O)CNC(=O)c3cccs3)CC2)cc1 | 10.9 |
| COc1ccc(CCNc2ncnc3c2oc2ccccc23)cc1OC.Cl | 0.357 |
| Cc1ccc(OCCCCN2CCC(C)CC2)cc1.O=C(O)C(=O)O | -23.4 |
| CC(Oc1ccc2c3c(c(=O)oc2c1)CCCC3)C(=O)NCc1ccncc1 (centres unmarked) | 4.36 |
| Cc1ccc(C(=O)N2CCN(Cc3nc4sc5c(c4c(=O)[nH]3)CCCC5)CC2)cc1 | -76 |
| COc1ccc(-n2c(Cc3cccn3C)nnc2SCC(=O)Nc2nccs2)cc1 | -9.82 |

| Compound | hERG current change (%, negative = inhibition) at 10uM [%] |
| --- | --- |
| Cc1c(C)n(CCc2ccccc2)c2ncnc(NCCCO)c12 | -40.1 |
| Cc1ccc2cccc(S(=O)(=O)N3CCN(c4cccc(Cl)c4)CC3)c2n1 | -2.91 |
| Cc1ccc(-c2nc(CN(C)Cc3ccc4nccnc4c3)c(C)o2)s1 | -10.3 |
| COCCn1c(Cc2ccccc2)nnc1SCC(=O)Nc1cc(C)on1 | -5.36 |
| COC(=O)c1cccc(NC(=O)c2ccc3c(c2)C(=O)N(CC2CCCO2)C3=O)c1 (centres unmarked) | -24.3 |
| CCOc1ccc(S(=O)(=O)N(C)c2ccc(OCC(=O)NCc3cccnc3)cc2)cc1 | -21.5 |
| CSc1nccc(Oc2cncc(Cl)c2)n1 | 8.61 |
| CCC(=O)N/N=C/c1ccc(OS(=O)(=O)c2ccccc2)cc1 | -17.5 |
| CC(NC(=O)CN1CCCC1)c1ccccc1 (centres unmarked) | 21 |
| O=C(c1ccccc1)N1CCC(O)(c2cccnc2)CC1 | 16.1 |
| C=CCn1c(O)c(C(C)=Nc2cccc(C(=O)O)c2)c(=O)[nH]c1=O | 1.4 |
| CCCCN1C(Nc2ccccc2)=NC[C@@H]1Cc1ccccc1 | -66.1 |
| Cc1ccccc1NC(=O)NNC(=O)OC(C)(C)C | -6.37 |
| COc1ccc(S(=O)(=O)Cc2ccc(C(=O)N3CCN(c4cc(Cl)ccc4C)CC3)o2)cc1 | 9.01 |
| Cc1ccc(OCc2cc(C(=O)N3CCC(C(O)C(C)C)CC3)no2)cc1C (centres unmarked) | -23.1 |
| CC(=O)Nc1ccc(NC(=O)c2c(-c3ccccc3)noc2C)cn1 | 15.9 |
| O=C(O)C(=O)O.c1ccc(COc2cccc(CN3CCCCC3)c2)cc1 | -19.2 |
| COc1ccc(C2(O)CN(c3ccccc3)C3=[N+]2CCS3)cc1OC.[Br-] (centres unmarked) | 1.7 |
| Cc1ccc(C(CC(=O)N2CCCC2)c2ccccc2)c(O)c1C (centres unmarked) | -57.9 |
| CCC(=O)Nc1ccc(C(=O)N/N=C/c2ccccc2[N+](=O)[O-])cc1 | 14.1 |
| O=C(Nc1ccc(F)cc1F)C1CCN(S(=O)(=O)c2cccnc2)CC1 | -1.85 |
| CCOC(=O)C1CCN(C(C)C(=O)c2c(C)[nH]c3cc(C)ccc23)CC1 (centres unmarked) | -76.7 |
| CCCC1CC(C)(/C(C)=N\NC(N)=S)OC1=O (centres unmarked) | 12.4 |
| COc1ccc(C(CNC(=O)Cc2ccccc2Cl)N2CCCCC2)cc1 (centres unmarked) | 23 |
| COc1ccc(-n2c(C)c(C)c3c(NCCCO)ncnc32)cc1 | -14.3 |

| Compound | hERG current change (%, negative = inhibition) at 10uM [%] |
| --- | --- |
| O=C(NC1CCN(Cc2ccccc2)CC1)C1CCCN(c2nnc(-n3cccc3)s2)C1 (centres unmarked) | -69.8 |
| CC(=O)c1ccc(NC(=O)C2CCCN2S(=O)(=O)c2cccc3cccnc23)cc1 (centres unmarked) | 7.11 |
| O=C(Nc1ccccc1Cc1ccccc1)c1ccccc1F | -4.48 |
| Cc1noc(C)c1COC(=O)[C@@H](NC(=O)c1ccccc1Cl)C(C)C | 5.09 |
| Cc1ccc(/C=N/NC(=O)CSc2nc3ccccc3n2C)s1 | -17.4 |
| COCC1CCCN(C(=O)c2ccc3oc(CCCc4ccccc4)nc3c2)C1 (centres unmarked) | -16.2 |
| COc1ccc(N2CCN(C(=O)CCNS(=O)(=O)c3ccc(Br)s3)CC2)cc1 | -50.6 |
| CC(Oc1cccc(Cl)c1)C(=O)Nc1cc(S(=O)(=O)N2CCCCC2)ccc1N1CCOCC1 (centres unmarked) | -8.24 |
| CC1(C)CC(=O)C=C(C(=O)N2CCCC(C(=O)c3cccc(Cl)c3)C2)O1 (centres unmarked) | -31 |
| COc1ccccc1CNC(=O)c1ccccc1OCc1ccc(F)cc1 | -10 |
| CCn1nc(C)c(CN2CCN(Cc3ccc(OC)c(C)c3C)C(CCO)C2)c1C (centres unmarked) | -45.8 |
| O=S1OCCN1c1ccccc1 (centres unmarked) | 10.4 |
| CN1CCc2c(sc(NC(=O)C3CCCN3S(=O)(=O)c3ccc(Cl)s3)c2C(N)=O)C1.Cl (centres unmarked) | -63.6 |
| O=C(Nc1cccnc1)c1cccc(-c2cc3ccccc3oc2=O)c1 | 14.5 |
| Cc1nn(C)c(C)c1S(=O)(=O)NC1CCCC1 | -12 |
| COc1ccccc1N1CCN(C2CC(=O)N(c3ccc(F)cc3)C2=O)CC1 (centres unmarked) | 0.313 |
| CCCCNS(=O)(=O)c1ccc2nc(-c3cccs3)cc(C(=O)NCC(OC)OC)c2c1 | 9.85 |
| COc1ccc(C(C)=O)cc1COC(=O)CNC(=O)c1cc(C)cc(C)c1 | -11.7 |
| O=C(NC(=S)Nc1ccccc1N1CCCC1)c1ccc(-c2cccc([N+](=O)[O-])c2)o1 | -26.7 |
| Cc1ccc(NC(=O)COC(=O)C2CC(=O)N(Cc3ccccc3)C2)cc1S(=O)(=O)N(C)C (centres unmarked) | 7.45 |
| COc1ccc(S(=O)(=O)N(CC(=O)NCCCN(C)C)c2ccc(C)cc2)cc1OC | -56.6 |
| CC(C)N1CC(C(=O)Nc2ccc(Br)c(Cl)c2)CC1=O (centres unmarked) | -2.34 |
| O=C(COC(=O)c1ccco1)NCc1cccs1 | 12.4 |
